Shown are actives, neighbours in structure and some others; about 1.5% of the full set was active somewhere.
Bcl-xL primary – Bcl-xL (human) inhibition; Q07817; GST-Bcl-xL / FITC-Bim BH3 peptide fluorescence polarization; actives 0.7% (n = 320,000); inhibition, % at 10.9 µM;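 active = inhibition above the mean of all tested compounds plus 3 SD, cutoff set per campaign, cut at about 30% in these data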;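 also: 0% = DMSO wells and 100% = unlabeled Bim-BH3 peptide competitor; inhibitors lower millipolarization by displacing the labeled peptide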
GLD-1 TGE inh – GLD-1-TGE RNA interaction inhibition (C. elegans); actives 0.44% (n = 320,000); Q17339; inhibition, % at 5.96 µM; purified GLD-1 + fluorescein TGE RNA, fluorescence polarization;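 active = percent inhibition above a per-plate cutoff, the plate mean of test compounds plus 3 SD, cut at about 30% in these data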;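 also: 0% = DMSO wells with GLD-1 and probe and 100% = wells lacking GLD-1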
MEX-5 binding – C. elegans MEX-5 TCR-2 RNA binding activity; MEX-5/FITC-TCR2 RNA binding, fluorescence polarization; active compounds read low; activity score (negative = inhibition of binding), % at 10 µM; actives 0.38% (n = 300,000);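 active = inhibition past about -25% in most replicates, and total fluorescence under double the plate's negative control median, limit read from the data; inconclusive = replicates evenly split on the limit, or fluorescence at least double controls; inactive = too little inhibition in most replicates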;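 also: 0% = DMSO and -100% = 5 µM competing unlabeled TCR2 RNA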
EBV gp42 block – blocks Epstein-Barr virus glycoprotein 42 binding. Q1HVG2. actives 0.42% (n = 220,000). Fluorescence polarization binding assay, mP read-out. inhibition, % (tested at 21.74 µM); in the data active = inhibition above about 50%
E coli Lon inh – E. coli protease La inhibition; P0A9M0; purified E. coli Lon protease, fluorescence polarization; inhibition, % at 7.94 µM; actives 0.42% (n = 360,000); AID 602123; in the data active = inhibition above about 13%, passing the limit was not always enough;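 also: 0% = enzyme with probe and DMSO and 100% = no enzyme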
Target sequence (P0A9M0 whole entry, looked up): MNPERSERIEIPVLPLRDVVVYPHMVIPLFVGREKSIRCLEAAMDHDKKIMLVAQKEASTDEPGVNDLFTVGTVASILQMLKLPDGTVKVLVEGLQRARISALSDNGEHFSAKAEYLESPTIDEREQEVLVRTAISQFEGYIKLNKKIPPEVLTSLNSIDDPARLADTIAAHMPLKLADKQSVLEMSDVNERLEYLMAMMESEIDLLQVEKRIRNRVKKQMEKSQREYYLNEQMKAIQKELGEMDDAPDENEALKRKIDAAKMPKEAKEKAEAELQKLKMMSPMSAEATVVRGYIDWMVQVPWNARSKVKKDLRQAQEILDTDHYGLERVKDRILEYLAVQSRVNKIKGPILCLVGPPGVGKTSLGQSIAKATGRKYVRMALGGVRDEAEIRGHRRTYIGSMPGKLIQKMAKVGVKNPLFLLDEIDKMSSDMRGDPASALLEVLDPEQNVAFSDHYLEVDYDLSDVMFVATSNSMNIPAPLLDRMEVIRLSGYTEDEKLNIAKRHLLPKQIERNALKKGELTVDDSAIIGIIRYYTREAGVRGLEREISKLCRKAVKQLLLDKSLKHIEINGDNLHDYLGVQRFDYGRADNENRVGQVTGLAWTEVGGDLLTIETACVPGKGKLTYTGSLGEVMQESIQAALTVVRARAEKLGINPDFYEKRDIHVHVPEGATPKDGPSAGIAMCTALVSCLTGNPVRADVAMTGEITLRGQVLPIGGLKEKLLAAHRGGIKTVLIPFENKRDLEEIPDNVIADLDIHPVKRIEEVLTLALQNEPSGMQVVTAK
MCL1-BIM inh – MCL1-BIM-BH3 interaction inhibition (human) | inhibition, % at 10.9 µM | actives 0.68% (n = 320,000) | GST-MCL1 / FITC-Bim-BH3 fluorescence polarization | Q07820;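 active = inhibition above the mean inhibition of all tested compounds plus 3 SD, set per campaign, cut at about 40% in these data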;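 also: 0% = DMSO wells and 100% = unlabeled Bim-BH3 peptide control; higher means more loss of mP so more displacement of Bim peptide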
The depositor's hits bear a star; ? = inconclusive; nt = no result shown; + = active, no number.

SMILES | Bcl-xL primary | GLD-1 TGE inh | MEX-5 binding | EBV gp42 block | E coli Lon inh | MCL1-BIM inh
Cc1c(Cc2ccccc2)c(=O)oc2c(C)c(OCC(=O)Nc3ccc(C#N)cc3)ccc12 | 2 | 8 | -1 | 6 | 1 | 13
CCC1(C)Cc2ccccc2/C(=C/C(=O)N2CCCCC2)N1 (stereo not given) | 31* | 12 | -1 | 8 | 7 | 31
OCCCc1nc2n(n1)C(c1cccs1)C=C(c1ccccc1)N2 (stereo not given) | 177* | 154* | ? | 142* | nt | +
Nc1c(S(=O)(=O)O)cc(NC(=O)c2ccccc2)c2c1C(=O)c1ccccc1C2=O | 72* | 68* | -1 | nt | 16 | 109*
CCSC1=NSC2=NC(=O)/C(=C\c3coc4ccccc4c3=O)C(=N)N12 | -5 | -148 | nt | 88* | -352 | -12
Cc1cccc(C)c1NC(=S)N(Cc1ccccc1)Cc1cccnc1 | 0 | -3 | 2 | 8 | 6 | 2
Cc1cc(O)c(C(C)C)cc1N=C1CSC(=O)N1 | 40* | 30 | ? | 31 | 2 | 39
COc1ccc2cc(C(C)=O)c(=O)oc2c1 | 2 | -3 | 0 | -4 | -1 | -5
Cc1nnc(NC(=O)CSc2nnc(Cc3cccn3C)n2-c2ccccc2)s1 | 1 | -6 | 0 | 3 | -1 | -7
CCCCN1C2=C(C(=O)CCC2)C(c2ccc(Cl)c(Cl)c2)C2=C1c1ccccc1C2=O (stereo not given) | 44* | 5 | -3 | 7 | 3 | 43*
COc1cccc(C2C=C(c3ccc(Br)s3)Nc3ncnn32)c1OC (stereo not given) | 34* | 2 | -3 | 13 | -34 | 32
CCCCOc1ccc(Nc2cc(Cl)ccc2C(=O)O)cn1 | 37* | 17 | -7 | 11 | -5 | 36
C=CCN1C(=O)C2(OCCCO2)c2ccccc21 | 3 | 1 | 1 | nt | 2 | -2
CC(C)C(NC=C1C(=O)OC(C)(C)OC1=O)C(=O)O (stereo not given) | 6 | 3 | -1 | -6 | 2 | 1
CCOC(=O)C1CCN(c2nc3cc(OC)ccc3cc2C#N)CC1 | 24 | 13 | -1 | -6 | -7 | 9
CC(=O)N1c2ccc3ccccc3c2C2C=CCC2C1c1ccc(Br)cc1 (stereo not given) | 37* | 41* | nt | 30 | nt | 32
O=C(CNc1cccc2ccccc12)N/N=C/C=C/c1ccco1 | 1 | 4 | 2 | 5 | -3 | -4
NNC(=O)c1[nH]c2ccccc2c1-c1ccccc1 | 5 | 1 | -4 | nt | 3 | 6
N=c1oc2c3c4c(cc2cc1C(=O)Nc1ccccc1)CCCN4CCC3 | 165* | 88* | ? | -67 | 6 | 191*
C[C@H](CO)N1C[C@H](C)[C@@H](CN(C)S(=O)(=O)c2cccs2)Oc2ccc(NC(=O)Nc3ccc4c(c3)OCO4)cc2C1=O | nt | 1 | nt | nt | 4 | nt
COc1ccc(S(=O)(=O)N2CCCCC2)cc1NC(=O)CCNC(=O)c1ccccc1Cl | 32* | 8 | nt | nt | -2 | 28
COc1ccc(-c2ccc(/C=N/N3C(=O)C4C5C=CC(C6CC56)C4C3=O)o2)c([N+](=O)[O-])c1 (stereo not given) | 31* | 20 | 2 | 5 | 4 | 39
CCN(CC)c1nc2ccccc2nc1C(C#N)C(=O)NCCCOC (stereo not given) | 18 | 13 | -8 | 4 | -10 | 21
Cc1nnc(NC(=O)CSc2nnc(Cc3cccn3C)n2-c2cccc(C)c2C)s1 | 104* | -4 | 0 | -16 | nt | -2
Cc1nc2cc(N)ccc2n1C1CCCCC1 | 0 | 1 | -39* | -10 | -3 | 4
SMILES | Bcl-xL primary | GLD-1 TGE inh | MEX-5 binding | EBV gp42 block | E coli Lon inh | MCL1-BIM inh
CCN(CC(=O)NCc1cccs1)S(=O)(=O)c1ccc(F)cc1 | 1 | 7 | -2 | nt | -5 | -2
COc1ccc(/C=C2\CCCc3c2nc2ccccc2c3C(=O)OCC(=O)c2c(N)n(C)c(=O)n(C)c2=O)cc1 | 41* | 101* | 0 | 2 | nt | 39
C=C(C)c1cccc(C(C)(C)NC(=O)Nc2ncccn2)c1 | 7 | -2 | -5 | -10 | 1 | 3
Cc1ccc(-c2cc(C(=O)Nc3cc(C)on3)no2)cc1 | 37* | 47* | 0 | 11 | -2 | 28
Cc1cc([N+](=O)[O-])ccc1-c1ccc(/C=N/NC(=O)c2ccc(Br)o2)o1 | 15 | 1 | -58* | nt | -25 | 16
COc1ccc(-n2c(C)cc(/C=C3/SC(=S)N(C)C3=O)c2C)cc1 | 0 | -8 | -5 | 61* | -12 | -7
CC1(C)CC(=O)C2=C(C1)N1C(=C(C#N)C2c2ccc(Cl)cc2)N=C(N)c2ccccc21 (stereo not given) | 6 | 61* | 0 | -9 | -1 | 3
CCOc1cccc2cc(C(N)=O)c(=NCc3ccccc3)oc12 | -2 | -2 | 1 | -34 | -12 | -2
O=C(CSc1ncccn1)c1ccccc1Br | -1 | -8 | 1 | -2 | -16 | 2
COc1cc(N2CCCC2)c(OC)cc1/C=C(/C#N)c1ccc(Br)cc1 | -34 | -60 | -10 | 95* | -60 | -37
COc1cccc(Nc2c3c(nc4c(-c5ccccc5)c(C)nn24)CCC3)c1 | 2 | 3 | -2 | -1 | -2 | 6
CSc1sccc1/C=N/O | 6 | 4 | -2 | -8 | 4 | 6
CN(C)C=Nc1nc2ccccc2nc1N1CCCC1 | 43* | 17 | 3 | 0 | 15 | 41*
O=C1c2c(O)cccc2Cc2cccc(O)c21 | 31* | 21 | nt | nt | 15 | 36
CCN1C(=O)C(CC(=O)Nc2ccc(OC)cc2)N(CCc2ccc(OC)cc2)C1=S (stereo not given) | 3 | -1 | 1 | 8 | 4 | 6
Cc1cc(C(=O)NNC(=O)CCCCC(=O)NNC(=O)c2cc(C)[nH]n2)n[nH]1 | -1 | 7 | -37* | 2 | -10 | 11
COc1cc(/C=C2\C(C)=C(C#N)c3nc(N)c(C#N)c(C)c32)ccc1OCC(=O)O | 35* | 6 | -13 | -1 | -12 | 34
CCOC(=O)CCCNC(=O)c1cncc(O)c1 | 1 | 0 | 3 | -3 | -9 | 5
COc1ccc(C(=O)Cn2cnc3ccccc3c2=O)c(OC)c1 | nt | nt | 0 | nt | -15 | nt
COc1cc2c3c(c1)-c1c(sn(-c4cc(OC)ccc4OC)c1=S)C(C)(C)N3C(=O)C2=O | 5 | 1 | -1 | 4 | 2 | 5
COc1ccccc1NC(=O)CCn1cccc1 | -2 | -4 | 1 | -5 | 6 | 4
COc1ccccc1N1C(=O)c2cccc3c(C(=O)O)ccc(c23)C1=O | 5 | 0 | -1 | -24 | 0 | -4

Screening results as filed in PubChem.
